# Experimental data taken from PubChem BioAssay AID624377 (The Scripps Research Institute Molecular Screening Center, 2012).
# Out of some 360,000 compounds screened, about 680 (0.19%) were called active. The full list was thinned out, with actives kept by preference. Unmarked numbers belong to inactive results. Cut-off read from the data, not from the text of the source: active = inhibition above about 25%; inactive = the rest.
# Target: Arf-GAP with SH3 domain, ANK repeat and PH domain-containing protein 1 (Homo sapiens) (UniProt Q9ULH1)
# Assay: inhibitors of human ASAP1 ArfGAP activity, primary screen, biochemical, fluorescence polarization (AID 624377);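 note: 0% = vehicle with enzyme and substrate and 100% = no enzyme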
# Settings: ASAP1-stimulated ARF1 GTP hydrolysis, GDP FP detection; at 16.5 µM; hits give high values
# Chain of Arf-GAP with SH3 domain, ANK repeat and PH domain-containing protein 1 (Homo sapiens) (Q9ULH1 325-724 limits assumed): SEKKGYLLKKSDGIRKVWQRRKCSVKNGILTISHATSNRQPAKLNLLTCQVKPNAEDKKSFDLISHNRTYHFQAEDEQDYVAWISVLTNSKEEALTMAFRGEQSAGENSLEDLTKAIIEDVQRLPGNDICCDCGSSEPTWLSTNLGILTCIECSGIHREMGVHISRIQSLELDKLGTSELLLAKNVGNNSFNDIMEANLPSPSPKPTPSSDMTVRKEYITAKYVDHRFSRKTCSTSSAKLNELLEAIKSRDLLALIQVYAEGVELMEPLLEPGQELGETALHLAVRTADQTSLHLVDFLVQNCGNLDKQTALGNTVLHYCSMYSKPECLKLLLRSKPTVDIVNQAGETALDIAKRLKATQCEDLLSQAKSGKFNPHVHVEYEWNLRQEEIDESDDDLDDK
row,Structure (SMILES),inhibition
1,CC(C)(C)n1nc(C2CC2)c(Br)c1NC(=O)c1ccccc1F,-0.45%
2,C=CCC[C@@H](CCCCC)OC(=O)/C=C/[C@@H](O)[C@H](O)C[C@H](O)CC=C,26.7% (active)
3,CCOC(=O)c1ccc(NC(=O)c2c(NCc3ccccc3)[nH]c(=O)[nH]c2=O)cc1,-2.85%
4,COC(=O)c1c(-c2ccc(OC)cc2)c2c(c3c4cc(OC)ccc4n(S(=O)(=O)c4ccc(F)cc4)c13)C(=O)N(C)C2,-0.62%
5,Cc1cc(Br)cn2c(Cc3ccccc3C(F)(F)F)c(-c3ccc(C#N)cc3)nc12,-9.38%
6,Cc1ccc(C)c(CN2CCC(CNC(=O)C3CCCN(c4ncnc5c4nc4n5CCCCC4)C3)CC2)c1 (stereo unspecified),-4.48%
7,COC(=O)C(C(=O)OC)c1ccccc1NS(=O)(=O)c1cccc2ccccc12,-1.63%
8,COCc1cc(N2CCN(C(=O)OC(C)(C)C)C[C@@H]2C)ccc1N1CCN(Cc2ccccc2)[C@H](C)C1,-0.13%
9,Fc1ccc(-c2ccc(-c3nn4c(-c5ccco5)nnc4s3)o2)cc1,-2.12%
10,CCN1C(=O)N[C@@H]2C[C@H](C(=O)N3CCCC3)[C@H](C)[C@H](c3ccccc3)C[C@@H]21,9.08%
11,Cc1[nH]c2ccccc2c1CC(=O)Nc1ccc(Nc2cccnc2)c(-c2cccc(Cl)c2)c1,23.9%
12,COC(=O)C1=C(C)N(Cc2cccc(C(F)(F)F)c2)C(=NCc2ccccc2)NC1c1ccc(Cl)cc1 (stereo unspecified),8.8%
13,Cc1cc(N2CCN(C(=O)OC(C)(C)C)C[C@H]2C)ccc1N1CCN(Cc2ccccc2)[C@H](C)C1,0.89%
14,Nc1c(-c2cccc(Cl)c2)cnn1-c1cccc([N+](=O)[O-])c1,3.08%
15,Nc1ncnc2c1ncn2[C@@H]1O[C@H](C(=O)N[C@@H](CCc2ccccc2)C(=O)N2CCCN(Cc3cccs3)CC2)[C@@H](O)[C@H]1O,-0.42%
16,CCc1ccc(C2=CC(=O)CC(C)(C)C2=O)cc1,-7.16%
17,COc1ccc(C(CNC(=O)c2cccc(S(=O)(=O)Nc3ccccc3Cl)c2)N2CCOCC2)cc1 (stereo unspecified),26.3% (active)
18,CCCCCCCCN1C(=O)[C@@H](CC(=O)N2CCN(C(=O)OCC)CC2)C[C@@]2(C(=O)OC)C1=C[C@H](C1CCCC1)O[C@@H]2C,-6.71%

row,Structure (SMILES),inhibition
1,O=C(CSc1nnnn1-c1ccc(O)cc1)c1ccc(F)cc1,1.74%
2,C#CCNc1ccc(C(=O)OCC)cc1,-6.34%
3,CN(C)C(=O)c1ccc(NC(=O)c2ccccc2-c2ccccc2)cc1,6.53%
4,COC(=O)[C@]12C[C@H](CC(=O)NCc3ccc(OC)c(OC)c3)C(=O)N(Cc3ccccc3)C1=C[C@H](C(C)C)O[C@@H]2C1CC1,-17.1%
5,C#CCN([C@@H](C)C(=O)OCC)S(=O)(=O)c1ccc(Br)cc1F,3.17%
6,COc1ccccc1CCn1cnc(-c2ccccc2)c1C(C)C,16.9%
7,C=CCN1C(=O)N(Cc2ccccc2)c2ccccc2S1(=O)=O,10.9%
8,CCCCCCCCN1C(=O)[C@@H](CC(=O)NCc2ccc(C)o2)C[C@@]2(C(=O)OC)C1=C[C@H](C(C)(C)C)O[C@@H]2C,-18.4%
9,COc1cccc(CNC(=O)[C@H]2CCCN2C(=O)[C@H]2CCCN2C(=O)C2CCCCC2)c1,-4.66%
10,COC(=O)C1=C(C)N(Cc2ccccc2C(F)(F)F)C(=NCc2ccc(OC)cc2)NC1c1cccc(C(F)(F)F)c1 (stereo unspecified),-0.5%
11,C[C@@H](CN1C2=NC[C@@H](Cc3ccccc3)N2C[C@H]1Cc1ccc(O)cc1)NC(=O)CCC1CCCCC1,-1.15%
12,Cc1cc2c(nc1C)CCCN2C,-12%
13,C=CCN=C1NC(c2cccc(C(F)(F)F)c2)C(C(=O)OC)=C(C)N1C (stereo unspecified),-4.81%
14,CCOC(=O)/C=C/c1ccccc1O,8.09%
15,COC(=O)Nc1nc2ccc(C(=O)C3CC3)cc2[nH]1,3.58%
16,COC(=O)[C@]12C[C@H](CC(=O)NCCc3ccccc3OC)C(=O)N(Cc3ccccc3)C1=C[C@H](C(C)C)O[C@@H]2C1CC1,-3.14%
17,COc1ccccc1Cc1c(-c2ccc(F)cc2)nc2ccc(C)cn12,-3.6%
18,CN(C)C(=O)N1CCN(C(=O)[C@@H](Cc2ccccc2)NC(=O)[C@H]2O[C@@H](n3ccc(N)nc3=O)[C@H](O)[C@@H]2O)CC1,-4.92%
